This note sets out measurements from PubChem BioAssay (NCI).

Experiment in all cases: NCI-60 one-dose screen, 48 h (100 = growth as untreated, 0 = no growth, -100 = all killed)
One assay concerns SR leukemia. The settings on record: 10 µM unless noted.
Another assay relates to RPMI-8226 leukemia. As to conditions: 10 µM unless noted.
A further assay has as its system OVCAR-8 ovarian. The settings on record: 10 µM unless noted.
A further assay relates to OVCAR-5 ovarian. The settings on record: 10 µM unless noted.
The test system of another assay is OVCAR-4 ovarian. The settings on record: 10 µM unless noted.
Another assay relates to SK-OV-3 ovarian. The settings on record: 10 µM unless noted.
For another assay, the system named is IGROV1 ovarian. The settings on record: 10 µM unless noted.
For the next assay, the system named is OVCAR-3 ovarian. As to conditions: 10 µM unless noted.
The test system of another assay is NCI/ADR-RES ovarian. The settings on record: 10 µM unless noted.
For a further assay, the system named is T-47D breast. The settings on record: 10 µM unless noted.
Another assay has as its system BT-549 breast. As to conditions: 10 µM unless noted.
The next assay has as its system MDA-MB-435 melanoma. As to conditions: 10 µM unless noted.
A further assay concerns SW-620 colon. The settings on record: 10 µM unless noted.
In another assay the test system is MCF7 breast. The settings on record: 10 µM unless noted.
A further assay concerns HCT-116 colon. The settings on record: 10 µM unless noted.
The next assay deals with KM12 colon. The settings on record: 10 µM unless noted.
A further assay concerns HCC-2998 colon. As to conditions: 10 µM.

Compounds without any hit were thinned out: in the full panel of roughly 83,000, 20% have a hit.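 Compound tested at a single concentration for 48 hours in 96-well plates; a percent growth value below 10 was scored as active.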 Values without a mark were called inactive. Calls of active or inactive are those of the source.

As to `COc1cc2c(cc1OCCCCCCN1CCN(c3ncnc4ccccc34)CC1)N=CC1CCCN1C2=O` (configuration not stated), the growth in the assay with SR leukemia was -29.6% (active); in the assay with RPMI-8226 leukemia, -47.4% (active); with OVCAR-8 ovarian, -12.1% (active); with OVCAR-5 ovarian, 10.2%; in the assay on OVCAR-4 ovarian it was -14.4% (active); in the assay on SK-OV-3 ovarian, 20.7%. Besides, the growth was 1.08% (active) in the assay with IGROV1 ovarian; -6.78% (active) in the assay with OVCAR-3 ovarian; 6.93% (active) with NCI/ADR-RES ovarian; 6.98% (active) in the assay on T-47D breast; -40.8% (active) with BT-549 breast; -77.1% (active) in the assay on MDA-MB-435 melanoma. In addition, the growth with SW-620 colon is -19.1% (active); in the assay with MCF7 breast, 11.2%; in the assay with HCT-116 colon, 3.4% (active); with KM12 colon, -27.9% (active).
With `CN1[C@@H]2CC[C@H]1/C(=C\c1ccccc1)C1=C2[C@@H](c2ccccc2)C(C#N)=C(N)O1`, the growth in the assay with SR leukemia was 61.8%; with RPMI-8226 leukemia it was 55.5%; in the assay on OVCAR-8 ovarian, 84.3%; with OVCAR-5 ovarian, 84.9%; in the assay with OVCAR-4 ovarian, 73.9%; with SK-OV-3 ovarian it was 84.4%. The growth is 93.8% with IGROV1 ovarian; 97.2% in the assay on OVCAR-3 ovarian; 90.2% with NCI/ADR-RES ovarian; 58.6% in the assay with T-47D breast; 67% in the assay on BT-549 breast; 98.5% in the assay on MDA-MB-435 melanoma. In addition, the growth is 98.2% with SW-620 colon, 85.2% in the assay with MCF7 breast, 49.9% in the assay on HCT-116 colon and 85.3% in the assay on KM12 colon.
For the compound `Cn1cnc(-c2cc3nccc(Oc4ccc(NC(=S)NC(=O)Cc5ccccc5)cc4F)c3s2)c1`, the growth was 69.3% with SR leukemia; 54.9% with RPMI-8226 leukemia; 75.9% with OVCAR-8 ovarian; 111% with OVCAR-5 ovarian; 86.7% in the assay with OVCAR-4 ovarian; 82.6% in the assay with SK-OV-3 ovarian. Moreover, the growth in the assay with IGROV1 ovarian is 95.4%; in the assay on OVCAR-3 ovarian, 80.5%; in the assay on NCI/ADR-RES ovarian, 96%; in the assay on T-47D breast, 65.8%; with BT-549 breast, 77.3%; in the assay with MDA-MB-435 melanoma it was 93.2%. The growth in the assay on SW-620 colon was 76.7%; in the assay on MCF7 breast it was 79.5%; with HCC-2998 colon, 104%; in the assay on KM12 colon, 21.8%.
Turning to `COCc1c(-c2ccc(NC(=O)Nc3cc(C(F)(F)F)ccc3F)c(F)c2)c2c(N)ncnn2c1CN1CCOCC1`, the growth in the assay on SR leukemia is -9.37% (active); in the assay with RPMI-8226 leukemia it was -33.1% (active); in the assay on OVCAR-8 ovarian, -28.6% (active); in the assay with OVCAR-5 ovarian, -18.3% (active); in the assay on OVCAR-4 ovarian, -6.98% (active); with SK-OV-3 ovarian it was -34.8% (active). Also, the growth with IGROV1 ovarian is -21.6% (active); with OVCAR-3 ovarian, 6.05% (active); with NCI/ADR-RES ovarian, -21.4% (active); in the assay on T-47D breast it was -27% (active); in the assay with BT-549 breast, -39.5% (active); in the assay with MDA-MB-435 melanoma, -68.8% (active). For the same compound, the growth with SW-620 colon is -0.244% (active); with MCF7 breast, -22.9% (active); in the assay with HCT-116 colon, -1.82% (active); with KM12 colon, -37.2% (active).
Turning to `CC[C@H](Nc1ncnc2nc[nH]c12)c1nc2cccc(F)c2c(=O)n1-c1ccccc1`, the growth with SR leukemia is 72.8%; in the assay on RPMI-8226 leukemia it was 78.9%; with OVCAR-8 ovarian, 60.6%; in the assay on OVCAR-5 ovarian, 61.8%; in the assay on OVCAR-4 ovarian it was 95.7%; with SK-OV-3 ovarian, -4.44% (active). In addition, the growth with IGROV1 ovarian is 8.8% (active); with OVCAR-3 ovarian, 48.7%; with NCI/ADR-RES ovarian it was 83%; with T-47D breast it was -4.25% (active); in the assay with BT-549 breast it was 40.2%; with MDA-MB-435 melanoma, 82.6%. In addition, the growth with SW-620 colon was 78.3%; with MCF7 breast it was 54.4%; in the assay with HCT-116 colon, 65.5%; with KM12 colon, 84.6%.
In the case of `Cc1cccc(C)c1N1C(c2ccccc2)=NNC12C=CC(=O)c1c(O)cccc12` (configuration not stated), the growth in the assay on SR leukemia was 56.9%; with RPMI-8226 leukemia it was 75.6%; in the assay with OVCAR-8 ovarian, 69.6%; in the assay on OVCAR-5 ovarian, 90.8%; in the assay with OVCAR-4 ovarian it was 70.5%; in the assay on SK-OV-3 ovarian, 86%. For the same compound, the growth in the assay on IGROV1 ovarian is 83.3%; in the assay on OVCAR-3 ovarian, 51.7%; in the assay on NCI/ADR-RES ovarian, 70.3%; with T-47D breast, 96.2%; with BT-549 breast, 44.7%; in the assay on MDA-MB-435 melanoma, -90.1% (active). The growth was 103% in the assay on SW-620 colon, 78.7% with MCF7 breast and 98.5% with HCC-2998 colon.
For `COc1cc2ncnc3c2cc1OCCCCCN(C)Cc1ccc(Br)cc1N3`, the growth in the assay with SR leukemia was 21.6%; in the assay on RPMI-8226 leukemia, 64.1%; in the assay on OVCAR-8 ovarian, 41.9%; with OVCAR-5 ovarian, 50.1%; in the assay on OVCAR-4 ovarian, 42%; in the assay on SK-OV-3 ovarian, -4.09% (active). Besides, the growth was -8.59% (active) with IGROV1 ovarian; 46.9% with OVCAR-3 ovarian; 46.7% in the assay with NCI/ADR-RES ovarian; 4.78% (active) with T-47D breast; 60.6% in the assay on BT-549 breast; 72.3% with MDA-MB-435 melanoma. The growth with SW-620 colon was 47.7%; in the assay on MCF7 breast it was 56.9%; in the assay on HCC-2998 colon it was 68%; in the assay on KM12 colon, 58.9%.
On to `O=C(Cc1ccc(/C=C/C(=O)c2ncc[nH]2)cc1)Nc1ccc(S(F)(F)(F)(F)F)cc1`, for which the growth in the assay on SR leukemia was 4.88% (active); in the assay on RPMI-8226 leukemia it was -17.6% (active); in the assay on OVCAR-8 ovarian, 88.2%; in the assay with OVCAR-5 ovarian it was 86.8%; in the assay with OVCAR-4 ovarian, 93.2%; with SK-OV-3 ovarian, 101%. Further, the growth in the assay on IGROV1 ovarian is 52.8%; in the assay on OVCAR-3 ovarian, 80.3%; in the assay with NCI/ADR-RES ovarian, 97.2%; in the assay on T-47D breast it was 57.6%; in the assay on BT-549 breast it was 64.3%; in the assay with MDA-MB-435 melanoma, 56.1%. Besides, the growth with SW-620 colon was 10.4%; in the assay with MCF7 breast, 12.4%; in the assay on HCC-2998 colon, 78.9%; with KM12 colon, 8.06% (active).
Take `O=C(Nc1nc2cccc(-c3ccc(CN4CCS(=O)(=O)CC4)cc3)n2n1)C1CC1`: the growth in the assay with SR leukemia was 45.4%; in the assay on RPMI-8226 leukemia it was 62.5%; with OVCAR-8 ovarian it was 58.1%; in the assay on OVCAR-5 ovarian it was 75.3%; with OVCAR-4 ovarian it was 78.4%; in the assay with SK-OV-3 ovarian it was 58.4%. The growth with IGROV1 ovarian is 65%; in the assay on OVCAR-3 ovarian it was 57.5%; in the assay with NCI/ADR-RES ovarian, 90.3%; in the assay with T-47D breast, 80.4%; in the assay with BT-549 breast, 53.6%; in the assay with MDA-MB-435 melanoma, 91.3%. Further, the growth was 30.1% in the assay with SW-620 colon, 16.7% in the assay with MCF7 breast and 79.2% in the assay with HCC-2998 colon.
